According to article PMC7862700, “An all-to-all approach to the identification of sequence-specific readers for epigenetic DNA modifications on cytosine”:

Legend:
Assay in all cases: DAPPL (digital affinity profiling via proximity ligation, sequencing); 10 mM Tris-HCl pH 7.5, 50 mM NaCl, 1 mM DTT, 4% glycerol, room temperature, 30 min; GST-TFs on glutathione beads, 16-mer random dsDNA library, 0.1% formaldehyde crosslink after washing; high values mean tight binding
FEV = molecular target: T1, FEV (Homo sapiens, UniProt Q99581 1-238); details: protein: recombinant; tags: N-terminal GST; dsDNA, one strand shown
T1 sequence: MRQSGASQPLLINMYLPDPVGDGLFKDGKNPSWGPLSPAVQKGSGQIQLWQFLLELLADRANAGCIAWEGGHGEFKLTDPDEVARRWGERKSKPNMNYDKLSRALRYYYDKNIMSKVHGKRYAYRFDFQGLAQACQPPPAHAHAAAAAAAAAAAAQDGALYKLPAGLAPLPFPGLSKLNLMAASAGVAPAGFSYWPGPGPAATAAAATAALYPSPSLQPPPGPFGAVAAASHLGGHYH
Procedure, shortened: (§1)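 Each value of binding signal is a hexamer's read frequency for a factor divided by the same hexamer's frequency in the tag-only sample. Barcoded, bead-captured GST fusions of human transcription factors made in yeast were pooled with that sample and incubated with 200 nmole of a random double-stranded 16-mer DNA library in Tris/NaCl/DTT/glycerol buffer at room temperature for 30 min. Washing, 0.1% formaldehyde crosslinking, proximity ligation, PCR and Illumina NextSeq500 sequencing followed.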

ETV5 = ETV5 (Homo sapiens, UniProt P41161 1-510); details: protein: recombinant; tags: N-terminal GST; dsDNA, one strand shown
Procedure, shortened: as §1

HSF1 = HSF1 (Homo sapiens, UniProt Q00613 1-529); details: protein: recombinant; tags: N-terminal GST; chain copies: 3; dsDNA, one strand shown
Procedure, shortened: as §1

SPIC = molecular target: T2, SPIC (Homo sapiens, UniProt Q8N5J4 1-248); details: protein: recombinant; tags: N-terminal GST; dsDNA, one strand shown
T2 sequence: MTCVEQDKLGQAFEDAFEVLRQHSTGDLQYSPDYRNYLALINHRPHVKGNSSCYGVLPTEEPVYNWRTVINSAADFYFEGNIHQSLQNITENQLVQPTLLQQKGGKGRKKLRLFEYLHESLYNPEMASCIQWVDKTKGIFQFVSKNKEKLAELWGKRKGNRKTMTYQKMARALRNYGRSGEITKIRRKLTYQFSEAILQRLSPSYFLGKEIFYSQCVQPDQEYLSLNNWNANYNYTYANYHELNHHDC
Procedure, shortened: as §1

ELF4 = ELF4 (Homo sapiens, UniProt Q99607 1-663); details: protein: recombinant; tags: N-terminal GST; dsDNA, one strand shown
Procedure, shortened: as §1

ELK4 = molecular target: T3, ELK4 (Homo sapiens, UniProt P28324-2 1-405); details: protein: recombinant; tags: N-terminal GST; dsDNA, one strand shown
T3 sequence: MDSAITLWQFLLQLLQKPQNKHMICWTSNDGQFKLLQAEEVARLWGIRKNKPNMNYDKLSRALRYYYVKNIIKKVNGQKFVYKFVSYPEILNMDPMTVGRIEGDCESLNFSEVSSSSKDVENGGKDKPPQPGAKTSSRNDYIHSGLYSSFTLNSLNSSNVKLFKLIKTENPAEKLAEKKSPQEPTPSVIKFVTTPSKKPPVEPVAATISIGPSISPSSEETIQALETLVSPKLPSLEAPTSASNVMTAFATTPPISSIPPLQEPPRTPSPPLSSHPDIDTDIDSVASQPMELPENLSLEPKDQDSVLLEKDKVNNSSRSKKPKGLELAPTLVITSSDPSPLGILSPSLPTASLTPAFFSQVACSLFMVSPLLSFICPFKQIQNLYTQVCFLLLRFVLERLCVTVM
Procedure, shortened: as §1

ETV2 = molecular target: T4, ETV2 (Homo sapiens, UniProt O00321 1-342); details: protein: recombinant; tags: N-terminal GST; dsDNA, one strand shown
T4 sequence: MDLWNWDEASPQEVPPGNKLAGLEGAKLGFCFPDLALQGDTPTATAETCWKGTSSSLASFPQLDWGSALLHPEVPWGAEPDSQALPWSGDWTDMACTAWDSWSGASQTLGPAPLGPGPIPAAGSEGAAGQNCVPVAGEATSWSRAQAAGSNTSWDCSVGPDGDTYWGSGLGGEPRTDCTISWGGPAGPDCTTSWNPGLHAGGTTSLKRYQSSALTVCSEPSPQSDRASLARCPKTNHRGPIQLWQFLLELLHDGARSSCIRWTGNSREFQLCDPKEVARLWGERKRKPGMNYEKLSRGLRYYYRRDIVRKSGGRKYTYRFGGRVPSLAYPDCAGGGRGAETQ
Procedure, shortened: as §1

ELF3 = molecular target: T5, ELF3 (Homo sapiens, UniProt P78545 1-371); details: protein: recombinant; tags: N-terminal GST; dsDNA, one strand shown
T5 sequence: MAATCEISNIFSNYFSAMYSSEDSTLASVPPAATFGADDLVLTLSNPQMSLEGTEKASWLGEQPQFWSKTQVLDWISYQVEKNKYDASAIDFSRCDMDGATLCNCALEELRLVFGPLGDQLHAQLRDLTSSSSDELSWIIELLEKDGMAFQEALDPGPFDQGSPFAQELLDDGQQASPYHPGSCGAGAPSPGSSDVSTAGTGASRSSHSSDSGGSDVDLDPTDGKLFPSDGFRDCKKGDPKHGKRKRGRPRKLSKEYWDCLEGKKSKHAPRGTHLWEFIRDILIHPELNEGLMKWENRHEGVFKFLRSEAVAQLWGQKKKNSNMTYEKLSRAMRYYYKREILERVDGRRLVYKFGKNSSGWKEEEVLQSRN
Procedure, shortened: as §1

CRX = CRX (Homo sapiens, UniProt O43186 1-299); details: protein: recombinant; tags: N-terminal GST; dsDNA, one strand shown
Procedure, shortened: as §1

ETV1 = ETV1 (Homo sapiens, UniProt P50549 1-477); details: protein: recombinant; tags: N-terminal GST; dsDNA, one strand shown
Procedure, shortened: as §1

ERF = molecular target: T6, ERF (Homo sapiens, UniProt P50548 1-548); details: protein: recombinant; tags: N-terminal GST; dsDNA, one strand shown
T6 sequence: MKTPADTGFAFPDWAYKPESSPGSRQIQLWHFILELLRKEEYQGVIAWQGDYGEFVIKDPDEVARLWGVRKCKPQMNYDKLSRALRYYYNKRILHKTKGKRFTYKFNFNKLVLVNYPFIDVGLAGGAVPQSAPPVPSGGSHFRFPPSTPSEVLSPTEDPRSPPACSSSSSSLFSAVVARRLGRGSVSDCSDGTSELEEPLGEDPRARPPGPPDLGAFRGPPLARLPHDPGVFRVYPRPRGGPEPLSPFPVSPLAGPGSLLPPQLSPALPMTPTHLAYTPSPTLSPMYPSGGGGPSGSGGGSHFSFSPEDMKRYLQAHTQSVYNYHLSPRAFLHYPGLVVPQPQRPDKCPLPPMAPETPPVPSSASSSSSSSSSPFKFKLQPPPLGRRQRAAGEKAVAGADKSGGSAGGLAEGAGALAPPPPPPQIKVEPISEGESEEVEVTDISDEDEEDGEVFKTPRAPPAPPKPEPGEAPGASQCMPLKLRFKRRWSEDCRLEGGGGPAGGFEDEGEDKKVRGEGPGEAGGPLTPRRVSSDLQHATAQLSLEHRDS
Procedure, shortened: as §1

ETV3L = molecular target: T7, ETV3L (Homo sapiens, UniProt Q6ZN32 1-361); details: protein: recombinant; tags: N-terminal GST; dsDNA, one strand shown
T7 sequence: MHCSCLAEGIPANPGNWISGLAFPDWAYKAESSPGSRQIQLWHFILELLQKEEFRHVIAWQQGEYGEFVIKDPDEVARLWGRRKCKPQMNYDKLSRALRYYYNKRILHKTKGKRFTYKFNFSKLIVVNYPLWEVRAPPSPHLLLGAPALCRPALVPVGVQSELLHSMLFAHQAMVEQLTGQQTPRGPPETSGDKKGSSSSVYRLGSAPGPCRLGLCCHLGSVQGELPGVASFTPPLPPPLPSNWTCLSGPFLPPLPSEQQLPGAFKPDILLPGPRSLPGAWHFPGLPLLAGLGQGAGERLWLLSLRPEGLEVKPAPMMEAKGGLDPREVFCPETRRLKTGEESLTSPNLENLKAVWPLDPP
Procedure, shortened: as §1

ETS2 = molecular target: T8, ETS2 (Homo sapiens, UniProt P15036 1-469); details: protein: recombinant; tags: N-terminal GST; dsDNA, one strand shown
T8 sequence: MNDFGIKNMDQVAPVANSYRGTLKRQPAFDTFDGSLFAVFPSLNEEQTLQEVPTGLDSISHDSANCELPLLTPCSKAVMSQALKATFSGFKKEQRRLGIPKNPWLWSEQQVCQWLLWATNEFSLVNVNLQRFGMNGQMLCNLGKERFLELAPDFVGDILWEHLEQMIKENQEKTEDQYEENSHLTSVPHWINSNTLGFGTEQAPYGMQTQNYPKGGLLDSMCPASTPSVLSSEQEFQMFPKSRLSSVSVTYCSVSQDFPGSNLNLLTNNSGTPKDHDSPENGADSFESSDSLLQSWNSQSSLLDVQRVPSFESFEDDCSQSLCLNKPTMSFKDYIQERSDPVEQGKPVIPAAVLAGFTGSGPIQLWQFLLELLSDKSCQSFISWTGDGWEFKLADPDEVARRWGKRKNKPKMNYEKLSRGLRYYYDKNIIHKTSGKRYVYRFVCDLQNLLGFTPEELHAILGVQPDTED
Procedure, shortened: as §1

SPDEF = molecular target: T9, SPDEF (Homo sapiens, UniProt O95238 1-335); details: protein: recombinant; tags: N-terminal GST; dsDNA, one strand shown
T9 sequence: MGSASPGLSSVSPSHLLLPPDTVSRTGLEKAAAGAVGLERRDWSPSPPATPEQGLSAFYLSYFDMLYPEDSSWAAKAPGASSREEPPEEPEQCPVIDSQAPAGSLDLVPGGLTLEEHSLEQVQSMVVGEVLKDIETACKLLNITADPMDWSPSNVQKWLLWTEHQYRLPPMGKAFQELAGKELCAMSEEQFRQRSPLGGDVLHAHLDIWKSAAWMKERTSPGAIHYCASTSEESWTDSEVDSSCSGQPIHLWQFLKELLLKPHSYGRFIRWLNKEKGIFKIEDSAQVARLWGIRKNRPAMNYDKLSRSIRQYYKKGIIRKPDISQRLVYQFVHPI
Procedure, shortened: as §1

ETV7 = molecular target: T10, ETV7 (Homo sapiens, UniProt Q9Y603 1-341); details: protein: recombinant; tags: N-terminal GST; dsDNA, one strand shown
T10 sequence: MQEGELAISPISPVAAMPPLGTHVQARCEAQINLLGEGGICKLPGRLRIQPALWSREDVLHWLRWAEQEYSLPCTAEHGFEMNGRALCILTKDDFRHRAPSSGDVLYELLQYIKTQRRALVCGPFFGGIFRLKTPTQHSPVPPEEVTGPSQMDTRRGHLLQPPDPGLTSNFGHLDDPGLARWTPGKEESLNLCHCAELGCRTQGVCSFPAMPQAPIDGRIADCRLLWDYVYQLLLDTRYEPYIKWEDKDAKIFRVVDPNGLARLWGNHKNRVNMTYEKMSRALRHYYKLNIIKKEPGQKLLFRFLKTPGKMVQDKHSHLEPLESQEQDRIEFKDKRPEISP
Procedure, shortened: as §1

ELF5 = molecular target: T11, ELF5 (Homo sapiens, UniProt Q9UKW6-2 1-255); details: protein: recombinant; tags: N-terminal GST; dsDNA, one strand shown
T11 sequence: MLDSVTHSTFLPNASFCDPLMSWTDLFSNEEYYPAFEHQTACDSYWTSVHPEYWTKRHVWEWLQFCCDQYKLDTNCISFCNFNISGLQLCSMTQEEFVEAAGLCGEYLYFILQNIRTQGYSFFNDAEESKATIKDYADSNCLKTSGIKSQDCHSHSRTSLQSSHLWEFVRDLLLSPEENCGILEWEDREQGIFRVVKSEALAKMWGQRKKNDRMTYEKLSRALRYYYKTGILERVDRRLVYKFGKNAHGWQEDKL
Procedure, shortened: as §1

ETV3 = molecular target: T12, ETV3 (Homo sapiens, UniProt P41162-2 1-143); details: protein: recombinant; tags: N-terminal GST; dsDNA, one strand shown
T12 sequence: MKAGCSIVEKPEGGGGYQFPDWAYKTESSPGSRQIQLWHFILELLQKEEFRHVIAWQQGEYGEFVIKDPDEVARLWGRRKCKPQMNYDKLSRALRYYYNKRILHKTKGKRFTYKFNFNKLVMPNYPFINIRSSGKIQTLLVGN
Procedure, shortened: as §1

ETV6 = ETV6 (Homo sapiens, UniProt P41212 1-452); details: protein: recombinant; tags: N-terminal GST; dsDNA, one strand shown
Procedure, shortened: as §1

ETV5, sequence (P41161 whole entry): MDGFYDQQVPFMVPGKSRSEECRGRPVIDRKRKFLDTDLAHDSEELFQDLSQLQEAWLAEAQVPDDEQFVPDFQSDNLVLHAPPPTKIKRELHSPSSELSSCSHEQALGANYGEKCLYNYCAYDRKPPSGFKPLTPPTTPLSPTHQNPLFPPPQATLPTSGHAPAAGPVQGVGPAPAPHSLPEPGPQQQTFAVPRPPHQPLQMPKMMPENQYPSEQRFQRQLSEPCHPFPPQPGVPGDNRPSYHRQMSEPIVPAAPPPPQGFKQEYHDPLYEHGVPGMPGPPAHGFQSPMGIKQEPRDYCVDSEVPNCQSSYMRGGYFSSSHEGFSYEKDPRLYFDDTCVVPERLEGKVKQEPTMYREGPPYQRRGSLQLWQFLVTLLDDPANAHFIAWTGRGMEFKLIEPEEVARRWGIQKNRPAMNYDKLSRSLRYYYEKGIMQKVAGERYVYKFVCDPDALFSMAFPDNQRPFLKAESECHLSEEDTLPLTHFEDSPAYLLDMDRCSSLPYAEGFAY
ELF4, sequence (Q99607 whole entry): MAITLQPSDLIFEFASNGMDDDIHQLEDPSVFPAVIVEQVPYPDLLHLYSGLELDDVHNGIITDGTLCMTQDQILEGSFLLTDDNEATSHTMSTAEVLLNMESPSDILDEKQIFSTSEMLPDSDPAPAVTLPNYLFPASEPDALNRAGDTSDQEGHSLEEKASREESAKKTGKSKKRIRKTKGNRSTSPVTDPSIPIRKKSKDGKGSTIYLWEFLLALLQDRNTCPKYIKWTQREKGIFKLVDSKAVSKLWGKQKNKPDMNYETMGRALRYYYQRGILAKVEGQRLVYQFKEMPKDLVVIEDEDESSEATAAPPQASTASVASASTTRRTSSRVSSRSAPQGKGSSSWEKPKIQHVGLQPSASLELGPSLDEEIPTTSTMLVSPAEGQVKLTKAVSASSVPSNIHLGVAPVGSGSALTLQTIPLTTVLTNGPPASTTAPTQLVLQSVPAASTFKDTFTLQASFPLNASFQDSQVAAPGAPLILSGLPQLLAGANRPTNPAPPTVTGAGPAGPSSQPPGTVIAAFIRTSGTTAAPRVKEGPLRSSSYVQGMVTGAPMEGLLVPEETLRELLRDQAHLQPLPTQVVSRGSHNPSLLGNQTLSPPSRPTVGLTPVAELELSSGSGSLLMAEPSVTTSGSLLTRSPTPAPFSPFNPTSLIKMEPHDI
ETV6, sequence (P41212 whole entry): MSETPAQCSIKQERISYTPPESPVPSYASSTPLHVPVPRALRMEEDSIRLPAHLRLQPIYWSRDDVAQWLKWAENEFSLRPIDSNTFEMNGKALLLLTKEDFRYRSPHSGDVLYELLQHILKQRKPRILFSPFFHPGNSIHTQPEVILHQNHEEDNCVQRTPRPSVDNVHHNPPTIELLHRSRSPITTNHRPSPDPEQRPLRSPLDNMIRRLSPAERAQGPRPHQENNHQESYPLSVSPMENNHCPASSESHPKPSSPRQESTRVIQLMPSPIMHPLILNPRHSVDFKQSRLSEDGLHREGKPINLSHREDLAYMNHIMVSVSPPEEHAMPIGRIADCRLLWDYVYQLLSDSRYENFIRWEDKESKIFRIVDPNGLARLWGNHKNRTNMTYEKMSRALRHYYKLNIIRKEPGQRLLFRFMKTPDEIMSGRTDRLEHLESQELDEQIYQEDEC
HSF1, sequence (Q00613 whole entry): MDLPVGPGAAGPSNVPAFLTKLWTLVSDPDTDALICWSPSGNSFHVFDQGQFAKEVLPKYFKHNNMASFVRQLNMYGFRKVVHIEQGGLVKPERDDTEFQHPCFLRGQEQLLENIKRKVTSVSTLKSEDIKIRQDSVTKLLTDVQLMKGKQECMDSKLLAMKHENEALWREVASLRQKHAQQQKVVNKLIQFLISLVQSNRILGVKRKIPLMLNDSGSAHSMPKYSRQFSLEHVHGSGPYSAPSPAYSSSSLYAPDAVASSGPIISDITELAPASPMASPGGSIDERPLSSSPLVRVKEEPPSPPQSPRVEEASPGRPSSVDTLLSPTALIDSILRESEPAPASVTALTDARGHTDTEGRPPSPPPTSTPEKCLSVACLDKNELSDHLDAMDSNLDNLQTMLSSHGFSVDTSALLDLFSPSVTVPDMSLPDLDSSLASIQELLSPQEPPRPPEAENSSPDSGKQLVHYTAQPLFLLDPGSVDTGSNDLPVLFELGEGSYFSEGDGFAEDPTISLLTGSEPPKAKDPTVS
ETV1, sequence (P50549 whole entry): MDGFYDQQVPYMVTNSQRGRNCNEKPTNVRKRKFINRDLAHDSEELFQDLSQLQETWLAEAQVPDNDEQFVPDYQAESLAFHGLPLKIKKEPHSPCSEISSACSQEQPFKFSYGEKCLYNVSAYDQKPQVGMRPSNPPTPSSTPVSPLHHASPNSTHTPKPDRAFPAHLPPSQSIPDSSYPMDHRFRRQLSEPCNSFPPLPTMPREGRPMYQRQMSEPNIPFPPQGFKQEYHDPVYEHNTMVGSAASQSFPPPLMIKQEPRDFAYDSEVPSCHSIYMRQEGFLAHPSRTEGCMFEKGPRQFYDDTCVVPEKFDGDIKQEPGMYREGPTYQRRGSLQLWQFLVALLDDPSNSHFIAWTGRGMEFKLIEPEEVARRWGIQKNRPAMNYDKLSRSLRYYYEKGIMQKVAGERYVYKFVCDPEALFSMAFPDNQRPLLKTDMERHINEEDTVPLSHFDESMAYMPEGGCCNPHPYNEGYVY
CRX, sequence (O43186 whole entry): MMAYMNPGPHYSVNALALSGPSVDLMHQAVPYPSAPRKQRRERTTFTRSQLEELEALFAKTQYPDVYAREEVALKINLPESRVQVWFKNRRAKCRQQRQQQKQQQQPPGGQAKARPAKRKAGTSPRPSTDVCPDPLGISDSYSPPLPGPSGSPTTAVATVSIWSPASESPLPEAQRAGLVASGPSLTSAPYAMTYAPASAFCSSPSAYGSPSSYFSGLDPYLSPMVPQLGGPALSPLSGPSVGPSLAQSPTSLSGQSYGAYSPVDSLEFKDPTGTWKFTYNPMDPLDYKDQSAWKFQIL

CCTCTC
binding signal (FEV): 1.36 fold enrichment (6-mer frequency, TF over GST control) | binding signal (ETV5): 1.34 fold enrichment (6-mer frequency, TF over GST control) | binding signal (HSF1): 1.23 fold enrichment (6-mer frequency, TF over GST control) | binding signal (SPIC): 1.46 fold enrichment (6-mer frequency, TF over GST control) | binding signal (ELF4): 1.48 fold enrichment (6-mer frequency, TF over GST control) | binding signal (ELK4): 1.36 fold enrichment (6-mer frequency, TF over GST control) | binding signal (ETV2): 1.44 fold enrichment (6-mer frequency, TF over GST control) | binding signal (ELF3): 1.5 fold enrichment (6-mer frequency, TF over GST control) | binding signal (CRX): 1.16 fold enrichment (6-mer frequency, TF over GST control) | binding signal (ETV1): 1.42 fold enrichment (6-mer frequency, TF over GST control) | binding signal (ERF): 1.4 fold enrichment (6-mer frequency, TF over GST control) | binding signal (ETV3L): 1.41 fold enrichment (6-mer frequency, TF over GST control) | binding signal (ETS2): 1.34 fold enrichment (6-mer frequency, TF over GST control) | binding signal (SPDEF): 1.39 fold enrichment (6-mer frequency, TF over GST control) | binding signal (ETV7): 1.44 fold enrichment (6-mer frequency, TF over GST control) | binding signal (ELF5): 1.41 fold enrichment (6-mer frequency, TF over GST control) | binding signal (ETV3): 1.44 fold enrichment (6-mer frequency, TF over GST control) | binding signal (ETV6): 1.5 fold enrichment (6-mer frequency, TF over GST control)
